In PubChem BioAssay (Tox21):
Records with an inconclusive call do not appear. Entries that show only a call come without a potency. Active and inactive are the calls of the source. The call rests on the fitted dose curve; in most records, active means well fitted cell-killing curve with a large enough effect in the repeat runs; inconclusive means weak or mixed curves, or effect the other way; inactive means flat fitted curve, though single readings scatter.

experiment: cAMP Responsive Elements (CRE) small molecule agonists, cell-based qHTS assay: qHTS cell viability counter screen (AID 2060914); conditions: CRE-bla HEK293T viability, CellTiter-Glo luminescence, 5 h; series mostly up to 92.4 µM;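 further: viability read after 3 h of compound exposure; nearly all actives have a fitted effect of over 50% in size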
Text: National Center for Advancing Translational Sciences [NCATS]
Division of Preclinical Innovation [DPI]
U.S. Environmental Protection Agency [EPA]
National Institutes of Environmental Health Sciences [NIEHS]
National Toxicology Program [NTP]
U.S. Food and Drug Administration [FDA]
CREB (cyclic-AMP Responsive Element Binding Protein) is a cellular transcription factor. It binds to certain DNA sequences called cAMP Responsive Elements (CRE) and regulates the transcription of the genes. […] This cell line can be used to find agonists/antagonists of the cyclic AMP signaling pathway. The activation of the report gene under culture conditions can be detected by fluorescence intensity. This cell line has been used to screen the Tox21 10K compound library to identify agonists that induce oxidative stress. The cytotoxicity of the Tox21 compound library against the CRE-bla cell line was tested in parallel by measuring the cell viability using CellTiter-Glo assay (Promega, Madison, WI) in the same wells.
Tox21 Assay Protocol Summary:
CRE-bla Hek 293T cells were suspended in assay medium (DMEM containing 10% dialyzed FBS, 0.1 mM NEAA, 1 mM sodium pyruvate and 25 mM HEPES) and dispensed at 2,000 cells/5 uL /well into 1536-well black wall/clear bottom plates using a Multidrop Combi (ThermoFisher Scientific, Waltham, MA) dispenser. After the assay plates were incubated at 37 C/5% CO2 for 18 hrs, 23 nL of compounds dissolved in DMSO, positive controls or DMSO only was transferred to the assay plate by a pintool workstation (Kalypsys, San Diego, CA). After the plates were incubated at 37 C/5% CO2 for 3 hrs, 1 uL of LiveBLAzer B/G FRET substrate (Invitrogen, Carlsbad, CA) was added to each well using Bioraptr Flying Reagent Dispenser (FRD, Aurora Discovery, San Diego, CA). The plates were incubated at room temperature for 2 h, then fluorescence intensities were measured using an Envision plate reader (PerkinElmer, Shelton, CT) at Excitation 405nm, Emission 460nm and 530nm. The % activity was determined from the ratio of 460nm/530nm. For cell viability readout that measures cytotoxicity, 4 uL /well of CellTiter-Glo reagent was added into the assay plates using Bioraptr FRD. After 30 min incubation at room temperature, the luminescence intensity in the assay plates was measured using a ViewLux (PerkinElmer, Shelton, CT) plate reader.

Row | Structure (SMILES) | Potency
1 | O=C(O)c1ccc[n+]([O-])c1 | inactive
2 | c1cc2c3c(c1)ccc1cccc(c13)C2 | inactive
3 | Cc1ccc(Cl)c(OCC(O)CNC(C)(C)C)c1 (stereo not given) | inactive
4 | CCc1cccc(N(C)C(N)=Nc2cccc3ccccc23)c1 | inactive
5 | CC(C)=CCOc1ccc(/C=C/C(=O)c2ccc(OCC=C(C)C)cc2OCC(=O)O)cc1 | inactive
6 | C/C=C(C)/C=C/C=C(C)C | inactive
7 | CC(=O)c1ccccc1 | inactive
8 | C=CCOC(=O)c1ccc(C(=O)OCC=C)c(C(=O)OCC=C)c1 | inactive
9 | CNC(=S)NC | inactive
10 | NC(=O)c1cn(Cc2c(F)cccc2F)nn1 | inactive
11 | Oc1ccc(CCNCCCCCCNCCc2ccccc2)cc1O | inactive
12 | CCOC(=O)c1cnc2c(cnn2CC)c1NN=C(C)C | inactive
13 | C=C(C)C(=O)OCC1CCCO1 (stereo not given) | inactive
14 | CCN(CC)CCOCCOC(=O)C1(c2ccccc2)CCCC1 | inactive
15 | CCCCCCCC/C=C\CCCCCCCC(=O)OC(CO)CO | inactive
16 | CC(Cl)COP(=O)(OCC(C)Cl)OCC(C)Cl (stereo not given) | inactive
17 | CCCCC/C(=C\c1ccccc1)CO | inactive
18 | CC(C)(C)C1CCCCC1O (stereo not given) | inactive
19 | CC(C)(C)NSc1nc2ccccc2s1 | inactive
20 | CC(C)(Oc1ccc(Cl)cc1)C(=O)OCCCOC(=O)C(C)(C)Oc1ccc(Cl)cc1 | inactive

Row | Structure (SMILES) | Potency
21 | O[C@@H](c1cc(C(F)(F)F)nc2c(C(F)(F)F)cccc12)[C@H]1CCCCN1 | inactive
22 | CCc1c(C(=O)O)c(=O)cnn1-c1ccc(Cl)cc1 | inactive
23 | SC1CCCCC1 | inactive
24 | CC1=CP(=O)(c2ccccc2)CC1 (stereo not given) | inactive
25 | O/N=C/C=N/O | inactive
26 | CCCCCOC(=O)Nc1nc(=O)n([C@@H]2O[C@H](C)[C@@H](O)[C@H]2O)cc1F | inactive
27 | CCCCC(CC)CO (stereo not given) | inactive
28 | c1cc(N(CC2CO2)CC2CO2)ccc1Cc1ccc(N(CC2CO2)CC2CO2)cc1 (stereo not given) | inactive
29 | CC1CC(C)C(=O)C1=O (stereo not given) | inactive
30 | OC1CCC(C2CCCCC2)CC1 (stereo not given) | inactive
31 | COc1ccccc1N1CCN(CC(O)COc2cccc3ccccc23)CC1 (stereo not given) | inactive
32 | CCCCN=C(N)N=C(N)N | inactive
33 | CC(C)(Oc1ccc(Cl)cc1)C(=O)O | inactive
34 | COc1ccc(/C(C)=C/C(=O)O)c(OC)c1 | inactive
35 | COCCOCCOCCO | inactive
36 | CN(C)CCOC(=O)COc1ccc(Cl)cc1 | inactive
37 | O=[N+]([O-])c1cc(C2CCCCC2)c(O)c([N+](=O)[O-])c1 | inactive
38 | CC(C)O.CC(C)O.CCOC(=O)/C=C(\C)O.CCOC(=O)/C=C(\C)O.[Ti] | inactive
39 | CC(=O)c1cccc([N+](=O)[O-])c1 | inactive
40 | Cc1ccc(S(=O)(=O)NC(=O)NC2CCCC2)cc1 | inactive
